The supplement of paper PMC11732987, “Enantioselective OTUD7B fragment discovery through chemoproteomics screening and high-throughput optimisation” (Communications Chemistry, 2025)

How the values were obtained:
Assay in all cases: log2 ratio of Biotin-Ahx-Ub-VS probe labelling (fragment/DMSO); higher = less target engagement (more negative = stronger competition), active = hit call of the paper (q ≤ 0.05, log2 ratio ≤ -1)
Settings in all cases: compound concentration: 200 uM; treatment time: 3 h
USP34 = USP34 (UniProt Q70CQ2)
USP34, sequence (Q70CQ2 whole entry, the tested form may be a part): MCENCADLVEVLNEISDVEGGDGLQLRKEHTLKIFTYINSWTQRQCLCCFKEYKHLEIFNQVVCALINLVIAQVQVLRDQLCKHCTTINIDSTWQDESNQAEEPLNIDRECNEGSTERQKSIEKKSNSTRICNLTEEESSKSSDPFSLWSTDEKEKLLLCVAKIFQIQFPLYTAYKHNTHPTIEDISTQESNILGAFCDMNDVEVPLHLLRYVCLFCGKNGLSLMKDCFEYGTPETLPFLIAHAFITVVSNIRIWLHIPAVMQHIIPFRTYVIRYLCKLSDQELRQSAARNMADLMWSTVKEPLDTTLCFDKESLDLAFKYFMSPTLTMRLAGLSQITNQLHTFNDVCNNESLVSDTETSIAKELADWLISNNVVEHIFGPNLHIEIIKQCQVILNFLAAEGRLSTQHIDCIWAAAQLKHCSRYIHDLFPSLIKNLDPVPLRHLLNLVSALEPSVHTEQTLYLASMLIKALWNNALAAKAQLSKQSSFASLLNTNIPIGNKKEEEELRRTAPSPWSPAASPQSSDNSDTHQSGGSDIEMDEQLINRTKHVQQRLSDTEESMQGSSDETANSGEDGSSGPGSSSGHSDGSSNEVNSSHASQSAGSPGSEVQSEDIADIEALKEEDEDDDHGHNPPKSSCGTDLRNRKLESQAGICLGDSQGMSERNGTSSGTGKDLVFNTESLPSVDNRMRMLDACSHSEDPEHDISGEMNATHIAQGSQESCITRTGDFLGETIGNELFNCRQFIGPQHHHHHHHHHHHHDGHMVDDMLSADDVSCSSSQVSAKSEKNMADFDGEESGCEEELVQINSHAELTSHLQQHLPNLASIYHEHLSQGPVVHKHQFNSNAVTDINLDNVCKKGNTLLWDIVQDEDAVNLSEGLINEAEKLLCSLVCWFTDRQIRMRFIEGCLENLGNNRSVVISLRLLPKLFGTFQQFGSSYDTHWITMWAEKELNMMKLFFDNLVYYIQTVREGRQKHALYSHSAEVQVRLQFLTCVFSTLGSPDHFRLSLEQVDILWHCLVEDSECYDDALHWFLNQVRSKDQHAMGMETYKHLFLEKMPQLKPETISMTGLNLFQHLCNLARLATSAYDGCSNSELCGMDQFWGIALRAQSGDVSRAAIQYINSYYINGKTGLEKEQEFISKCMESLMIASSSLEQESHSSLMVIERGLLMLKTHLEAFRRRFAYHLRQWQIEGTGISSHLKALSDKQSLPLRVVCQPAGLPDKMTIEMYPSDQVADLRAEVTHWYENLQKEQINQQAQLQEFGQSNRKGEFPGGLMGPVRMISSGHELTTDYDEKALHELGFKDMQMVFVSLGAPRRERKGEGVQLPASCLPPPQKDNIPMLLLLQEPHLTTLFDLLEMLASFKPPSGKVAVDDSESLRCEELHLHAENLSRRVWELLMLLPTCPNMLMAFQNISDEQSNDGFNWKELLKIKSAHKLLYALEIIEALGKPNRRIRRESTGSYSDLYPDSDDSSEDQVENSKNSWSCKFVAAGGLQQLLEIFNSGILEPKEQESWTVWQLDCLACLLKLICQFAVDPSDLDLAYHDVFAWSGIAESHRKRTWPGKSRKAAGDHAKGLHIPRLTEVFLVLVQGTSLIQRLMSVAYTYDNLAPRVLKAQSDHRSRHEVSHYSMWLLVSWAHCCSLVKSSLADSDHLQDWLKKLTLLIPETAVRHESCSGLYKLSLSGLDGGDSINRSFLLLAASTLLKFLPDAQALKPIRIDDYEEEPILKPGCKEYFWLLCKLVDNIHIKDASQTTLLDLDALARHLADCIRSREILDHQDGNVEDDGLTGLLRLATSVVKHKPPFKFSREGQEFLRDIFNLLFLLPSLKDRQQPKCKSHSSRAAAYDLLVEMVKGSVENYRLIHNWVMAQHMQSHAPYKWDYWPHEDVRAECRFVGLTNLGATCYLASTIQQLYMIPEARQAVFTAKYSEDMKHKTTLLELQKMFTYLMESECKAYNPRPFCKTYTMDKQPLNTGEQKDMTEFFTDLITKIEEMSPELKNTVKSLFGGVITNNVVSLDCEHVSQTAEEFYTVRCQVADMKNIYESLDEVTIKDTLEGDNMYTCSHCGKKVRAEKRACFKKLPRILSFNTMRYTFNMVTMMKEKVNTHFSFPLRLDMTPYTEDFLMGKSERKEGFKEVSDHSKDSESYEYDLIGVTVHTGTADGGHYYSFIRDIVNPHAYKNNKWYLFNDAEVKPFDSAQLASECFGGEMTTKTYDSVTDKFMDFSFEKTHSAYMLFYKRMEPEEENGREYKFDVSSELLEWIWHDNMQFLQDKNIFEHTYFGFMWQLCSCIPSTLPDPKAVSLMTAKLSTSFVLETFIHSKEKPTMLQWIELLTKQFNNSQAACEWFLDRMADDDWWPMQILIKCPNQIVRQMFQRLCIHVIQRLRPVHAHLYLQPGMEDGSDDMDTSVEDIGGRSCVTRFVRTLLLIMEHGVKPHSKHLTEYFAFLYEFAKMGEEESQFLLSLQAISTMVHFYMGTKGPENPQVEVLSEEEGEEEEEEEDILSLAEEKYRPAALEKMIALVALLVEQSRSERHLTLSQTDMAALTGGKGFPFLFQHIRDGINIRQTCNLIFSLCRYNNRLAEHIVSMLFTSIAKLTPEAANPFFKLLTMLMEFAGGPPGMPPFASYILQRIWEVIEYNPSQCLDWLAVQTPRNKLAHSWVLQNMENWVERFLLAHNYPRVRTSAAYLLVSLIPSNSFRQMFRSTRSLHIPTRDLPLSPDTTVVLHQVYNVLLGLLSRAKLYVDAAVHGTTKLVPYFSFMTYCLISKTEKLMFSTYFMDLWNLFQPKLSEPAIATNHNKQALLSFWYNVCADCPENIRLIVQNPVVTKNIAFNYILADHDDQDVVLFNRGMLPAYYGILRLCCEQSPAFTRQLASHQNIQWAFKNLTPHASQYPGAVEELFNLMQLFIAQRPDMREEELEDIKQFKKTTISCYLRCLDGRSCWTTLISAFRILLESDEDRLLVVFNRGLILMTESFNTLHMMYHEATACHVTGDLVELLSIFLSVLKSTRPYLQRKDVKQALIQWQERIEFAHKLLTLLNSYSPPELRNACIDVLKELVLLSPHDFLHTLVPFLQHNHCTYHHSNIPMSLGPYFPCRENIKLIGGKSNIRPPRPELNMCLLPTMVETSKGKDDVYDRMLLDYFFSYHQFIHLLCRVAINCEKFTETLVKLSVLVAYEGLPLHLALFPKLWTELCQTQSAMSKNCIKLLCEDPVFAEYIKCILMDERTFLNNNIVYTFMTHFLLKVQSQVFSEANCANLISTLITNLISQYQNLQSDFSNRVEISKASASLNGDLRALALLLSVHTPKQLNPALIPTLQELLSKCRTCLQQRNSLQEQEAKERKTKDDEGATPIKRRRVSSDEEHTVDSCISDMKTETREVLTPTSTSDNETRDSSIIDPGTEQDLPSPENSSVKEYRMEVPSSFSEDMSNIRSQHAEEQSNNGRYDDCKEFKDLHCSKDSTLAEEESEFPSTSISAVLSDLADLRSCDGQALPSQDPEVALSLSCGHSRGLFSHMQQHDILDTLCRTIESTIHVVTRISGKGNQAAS
How it was run: (§1)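 HEK293T lysate, 495 µg per sample in Tris/CHAPS/IGEPAL buffer with protease inhibitors, was treated in triplicate with fragment at 200 µM or vehicle for 3 h and then with Biotin-Ahx-Ub-VS at 0.5 µM final for 1 h. Labelled DUBs were NeutrAvidin-enriched, digested with LysC and trypsin, and run by diaPASEF LC-MS/MS. Spectronaut label-free quantities were global-median-normalised, and values are average log2 fragment/vehicle ratios by unpaired t-test on proteins with ≥2 unique peptides.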

USP36 = target: T1, USP36 (UniProt Q9P275)
T1 sequence (whole entry): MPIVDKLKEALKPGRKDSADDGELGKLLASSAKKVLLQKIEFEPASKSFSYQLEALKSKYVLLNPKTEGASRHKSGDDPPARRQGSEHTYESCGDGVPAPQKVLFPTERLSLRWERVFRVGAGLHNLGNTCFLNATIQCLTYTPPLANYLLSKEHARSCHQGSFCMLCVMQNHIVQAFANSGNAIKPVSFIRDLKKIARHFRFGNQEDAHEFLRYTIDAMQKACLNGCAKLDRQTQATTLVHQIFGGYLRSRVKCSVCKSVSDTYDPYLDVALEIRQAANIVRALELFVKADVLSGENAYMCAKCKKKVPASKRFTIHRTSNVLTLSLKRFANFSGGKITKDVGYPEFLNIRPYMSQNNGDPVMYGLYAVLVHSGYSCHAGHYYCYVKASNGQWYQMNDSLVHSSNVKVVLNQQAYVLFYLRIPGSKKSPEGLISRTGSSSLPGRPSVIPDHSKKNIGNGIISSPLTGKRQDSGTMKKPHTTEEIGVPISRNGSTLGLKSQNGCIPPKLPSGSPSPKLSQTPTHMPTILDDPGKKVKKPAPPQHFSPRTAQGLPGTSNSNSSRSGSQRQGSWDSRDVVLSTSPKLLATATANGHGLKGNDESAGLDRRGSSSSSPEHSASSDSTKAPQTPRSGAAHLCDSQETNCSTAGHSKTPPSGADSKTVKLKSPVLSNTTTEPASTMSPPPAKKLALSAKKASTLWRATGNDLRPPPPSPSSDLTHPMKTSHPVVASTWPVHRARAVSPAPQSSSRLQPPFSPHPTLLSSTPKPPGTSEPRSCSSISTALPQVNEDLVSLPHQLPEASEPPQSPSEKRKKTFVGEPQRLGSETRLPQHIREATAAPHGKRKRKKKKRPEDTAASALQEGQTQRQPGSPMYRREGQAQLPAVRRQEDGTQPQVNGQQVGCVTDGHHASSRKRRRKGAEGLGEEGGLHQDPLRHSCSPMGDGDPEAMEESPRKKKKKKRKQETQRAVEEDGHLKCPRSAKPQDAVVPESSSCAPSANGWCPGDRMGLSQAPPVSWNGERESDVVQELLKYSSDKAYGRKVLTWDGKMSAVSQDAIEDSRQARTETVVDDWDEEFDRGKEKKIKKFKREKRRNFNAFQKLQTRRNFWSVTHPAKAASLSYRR
How it was run: as §1

USP38 = target: T2, USP38 (UniProt Q8NB14)
T2 sequence (whole entry): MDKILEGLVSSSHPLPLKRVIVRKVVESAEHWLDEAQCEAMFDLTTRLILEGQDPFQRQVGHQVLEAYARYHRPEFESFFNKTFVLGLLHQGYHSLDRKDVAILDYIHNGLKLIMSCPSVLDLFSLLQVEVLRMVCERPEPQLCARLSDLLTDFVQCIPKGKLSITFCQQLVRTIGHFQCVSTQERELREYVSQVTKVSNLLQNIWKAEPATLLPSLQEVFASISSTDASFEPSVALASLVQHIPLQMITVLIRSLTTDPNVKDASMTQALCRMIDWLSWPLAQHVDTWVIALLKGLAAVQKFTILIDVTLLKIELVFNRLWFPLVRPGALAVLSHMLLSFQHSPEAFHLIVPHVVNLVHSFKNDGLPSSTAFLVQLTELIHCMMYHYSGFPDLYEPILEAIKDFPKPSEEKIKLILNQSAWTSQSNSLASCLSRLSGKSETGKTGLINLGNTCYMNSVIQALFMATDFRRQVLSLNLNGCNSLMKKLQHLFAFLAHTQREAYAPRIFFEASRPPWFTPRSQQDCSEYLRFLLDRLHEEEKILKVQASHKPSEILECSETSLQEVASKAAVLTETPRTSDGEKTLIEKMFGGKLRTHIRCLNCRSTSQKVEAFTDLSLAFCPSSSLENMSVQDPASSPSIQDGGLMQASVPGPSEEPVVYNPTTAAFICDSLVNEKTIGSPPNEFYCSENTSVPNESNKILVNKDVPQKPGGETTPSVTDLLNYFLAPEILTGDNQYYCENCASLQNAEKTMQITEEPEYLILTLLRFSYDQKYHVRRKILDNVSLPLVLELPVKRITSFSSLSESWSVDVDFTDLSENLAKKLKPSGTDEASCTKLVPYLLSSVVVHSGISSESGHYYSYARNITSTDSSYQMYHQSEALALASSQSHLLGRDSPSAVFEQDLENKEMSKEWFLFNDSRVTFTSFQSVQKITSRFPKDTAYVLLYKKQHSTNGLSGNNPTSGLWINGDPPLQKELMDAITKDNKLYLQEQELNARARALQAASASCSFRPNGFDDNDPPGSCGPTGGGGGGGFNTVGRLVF
How it was run: as §1

USP39 = target: T3, USP39 (UniProt Q53GS9)
T3 sequence (whole entry): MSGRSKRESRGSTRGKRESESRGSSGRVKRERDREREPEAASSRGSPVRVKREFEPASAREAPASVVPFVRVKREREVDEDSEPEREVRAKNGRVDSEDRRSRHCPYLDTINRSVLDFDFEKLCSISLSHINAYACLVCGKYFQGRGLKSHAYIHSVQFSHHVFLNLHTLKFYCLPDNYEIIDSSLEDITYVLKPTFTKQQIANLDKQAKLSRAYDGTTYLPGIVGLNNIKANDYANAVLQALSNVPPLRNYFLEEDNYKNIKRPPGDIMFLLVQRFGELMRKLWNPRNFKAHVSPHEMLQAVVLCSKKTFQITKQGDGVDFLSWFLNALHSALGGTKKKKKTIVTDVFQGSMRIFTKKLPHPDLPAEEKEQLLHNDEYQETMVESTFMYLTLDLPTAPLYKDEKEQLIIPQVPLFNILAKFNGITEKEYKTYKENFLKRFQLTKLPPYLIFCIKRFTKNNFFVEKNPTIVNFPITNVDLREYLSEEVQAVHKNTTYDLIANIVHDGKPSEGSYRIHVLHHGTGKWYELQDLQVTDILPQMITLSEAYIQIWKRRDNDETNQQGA
How it was run: as §1

USP4 = target: T4, USP4 (UniProt Q13107)
T4 sequence (whole entry): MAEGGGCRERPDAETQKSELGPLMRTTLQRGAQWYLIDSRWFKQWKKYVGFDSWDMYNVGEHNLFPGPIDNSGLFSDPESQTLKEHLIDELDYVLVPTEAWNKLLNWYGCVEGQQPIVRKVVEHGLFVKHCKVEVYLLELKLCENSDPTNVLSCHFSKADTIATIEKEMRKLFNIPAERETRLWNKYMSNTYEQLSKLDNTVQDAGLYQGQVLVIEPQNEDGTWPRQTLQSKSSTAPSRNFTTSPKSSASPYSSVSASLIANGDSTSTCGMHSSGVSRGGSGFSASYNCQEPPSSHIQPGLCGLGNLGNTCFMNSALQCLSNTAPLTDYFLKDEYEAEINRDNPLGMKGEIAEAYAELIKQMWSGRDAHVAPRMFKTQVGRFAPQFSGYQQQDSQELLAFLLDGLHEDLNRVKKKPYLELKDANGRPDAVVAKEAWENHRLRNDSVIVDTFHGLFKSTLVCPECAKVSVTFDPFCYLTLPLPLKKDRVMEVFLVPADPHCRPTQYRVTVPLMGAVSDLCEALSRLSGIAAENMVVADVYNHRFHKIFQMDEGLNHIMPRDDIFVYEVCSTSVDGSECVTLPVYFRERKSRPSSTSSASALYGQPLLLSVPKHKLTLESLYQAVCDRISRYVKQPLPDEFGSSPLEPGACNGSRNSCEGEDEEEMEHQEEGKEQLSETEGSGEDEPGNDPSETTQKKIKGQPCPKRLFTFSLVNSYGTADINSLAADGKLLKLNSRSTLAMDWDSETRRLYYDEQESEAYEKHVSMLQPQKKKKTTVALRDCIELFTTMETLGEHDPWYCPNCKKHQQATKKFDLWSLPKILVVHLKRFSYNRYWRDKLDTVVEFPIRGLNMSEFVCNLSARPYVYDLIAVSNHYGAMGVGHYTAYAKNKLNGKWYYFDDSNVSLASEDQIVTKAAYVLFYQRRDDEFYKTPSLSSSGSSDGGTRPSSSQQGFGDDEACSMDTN
How it was run: as §1

Measured: log2 ratio of Biotin-Ahx-Ub-VS probe labelling

O=C(CCl)N1CCN2C(=O)CCC2C1 (stereo not given)
inactive: USP34 -0.0311 | USP36 0.272 | USP38 0.0868 | USP39 -0.106 | USP4 -0.0639
